For 5 compounds, composite z-score, composite Z-score and z-score results are on record in PubChem BioAssay.

Assay [1] addresses Albumin (Bos taurus) (UniProt P02769). Nature of the assay: bovine serum albumin binders on microarray, profiling panel, artefact control for SMM control protein annotation, biochemical, small-molecule microarray, Alexa647 label, 635/667 nm fluorescence (AID 1118).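 Also: score merges 667 nm emission intensity and signal-to-noise per printed compound spot.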 The note with it: BSA-A647 binding, fluorescence 635 nm, higher = more signal.
Assay [2] is described as follows: small-molecule microarray binders of probe aXIP, primary screen, biochemical, NeuroSMM set, 635/667 nm fluorescence (AID 1119).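 Also: probe is the protein aXip251-270 applied at 1 µg/mL to compound-printed slides; binding of probe to printed compounds measured as 667 nm fluorescence plus signal to noise.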 The following applies: higher = more signal, called active from +8 up or from −8 down.
A short description of assay [3]: small-molecule binders of probe aNOTCH3, primary screen, biochemical, small-molecule microarray, 635/667 nm fluorescence (AID 1120).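 Also: probe is a biotin-tagged antibody raised against NOTCH3 rather than NOTCH3 protein; score merges spot fluorescence near 667 nm with spot signal to noise.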 The note with it: higher = more signal.
Assay [4] in a line: small-molecule binders of probe aNOTCH2, primary screen, biochemical, small-molecule microarray, 635/667 nm fluorescence (AID 1121).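 Also: score merges feature fluorescence read at 667 nm with its signal to noise.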 The following applies: higher = more signal.
Assay [5] deals with Carbonic anhydrase 2 (Homo sapiens) (UniProt P00918). Nature of the assay: CAII small-molecule binders, profiling panel, biochemical, small-molecule microarray, Alexa647-labelled CAII (AID 1122). The note with it: CAII-A647 binding fluorescence, higher = more signal.
Assay [6] is described as follows: COS7 lysate on small-molecule microarray, probe aHis, 635 nm (AID 1123).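 Also: z-score combines 667nm fluorescence intensity with signal-to-noise per printed compound spot.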 The note with it: COS7 cell lysate, fluorescence, higher = more signal.
A short description of assay [7]: compound binding in COS7 lysate, probe aLAP1, primary screen, cell lysate, small-molecule microarray (AID 1124).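 Also: lysate comes from COS7 cells expressing LAP1 and is applied at 0.3 µg/mL; score merges spot fluorescence near 667 nm with signal-to-noise over triplicate slides.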 The following applies: probe aLAP1, fluorescence, higher = more signal.
Assay [8] concerns Sam68 (KHDRBS1). Nature of the assay: Sam68 small-molecule binders, primary screen, biochemical, small-molecule microarray, 635 nm fluorescence (AID 1125).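 Also: score merges 667 nm channel intensity with signal to noise over triplicate slides.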 The note with it: small-molecule microarray binding, higher = more signal.
Assay [9] concerns Chordin-like protein 2 (CHRDL2). Nature of the assay: CHRDL2 small-molecule binders, primary screen, biochemical, small-molecule microarray, 635 nm fluorescence (AID 1126).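 Also: printed compound slides probed with Chrdl2 protein at 4 µg/mL for 1 h at 4 C; score merges 667 nm emission intensity with signal to noise over three replicate slides.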 The following applies: small-molecule microarray binding, fluorescence 635 nm; higher = more signal.
Assay [10] addresses Concanavalin-A (Canavalia ensiformis) (UniProt P02866). Nature of the assay: ConA small-molecule binders, primary screen, artefact control for SMM control protein annotation, biochemical, small-molecule microarray, Alexa647 label, 635 nm (AID 1127).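 Also: z combines 667 nm emission intensity with signal-to-noise across three replicate slides.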 The following applies: ConA-A647 binding fluorescence, higher = more signal.
A short description of assay [11]: anti-His antibody binders, primary screen, artefact control for SMM control protein annotation, biochemical, small-molecule microarray, 635 nm fluorescence (AID 1128).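 Also: score merges feature fluorescence with signal-to-noise for each printed compound spot.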 The note with it: anti-His Alexa647 antibody binding, higher = more signal.
Assay [12] relates to Human papillomavirus type 1a E7 protein (residues 1-88). Nature of the assay: HPV1a E7 small-molecule binders, primary screen, biochemical, small-molecule microarray, residues 1-88, 635 nm (AID 1129). The note with it: small-molecule microarray binding, fluorescence 635 nm; higher = more signal.
For assay [13], the target named is Focal adhesion kinase 1 (Homo sapiens) (UniProt Q05397). Nature of the assay: small-molecule microarray binders of FAK, primary screen, biochemical, 635/667 nm fluorescence, BSA, DTT (AID 1130).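 Also: composite of spot emission at 667 nm and signal to noise over triplicate slides.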 The note with it: PTK2 binding, 635 nm fluorescence, higher = more signal.
The subject of assay [14] is Fibrinogen (Alexa647-labelled). Nature of the assay: fibrinogen binders on compound microarrays, profiling panel, artefact control for SMM control-protein annotation, biochemical, small-molecule microarray, 635/667 nm fluorescence (AID 1131).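 Also: z-score merges 667 nm fluorescence with per-spot signal-to-noise over triplicate slides.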 The following applies: fibrinogen-A647 binding fluorescence, higher = more signal.
Assay [15] has as its target Follistatin (Homo sapiens) (UniProt P19883). Nature of the assay: follistatin binders on small-molecule microarrays, primary screen, biochemical, small-molecule microarray, 635/667 nm fluorescence (AID 1132). The following applies: FST binding, 635 nm fluorescence, higher = more signal.
Assay [16] concerns the target Fibroblast growth factor 2 (Homo sapiens) (UniProt P09038). Nature of the assay: FGF2 binders on small-molecule microarrays, primary screen, biochemical, small-molecule microarray, 635/667 nm fluorescence (AID 1133). The note with it: small-molecule microarray binding, FGF2, fluorescence 635/667; higher = more signal.
The nature of assay [17]: mitochondrial membrane potential change in A549 cells, profiling panel, cell-based, JC-1 fluorescence, basal, 24 h, 100 nL (AID 1138).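 Also: A549 lung adenocarcinoma cells under basal conditions with no added stimulus; test concentration not given here.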 The following applies: higher = more signal.
The subject of assay [18] is Lefty1. Nature of the assay: Lefty1 binders on small-molecule microarrays, primary screen, biochemical, small-molecule microarray, 635/667 nm fluorescence (AID 1139). The following applies: small-molecule microarray binding, fluorescence 635/667; higher = more signal.
In assay [19] the test system is wheat germ agglutinin (Triticum aestivum), Alexa647-labelled. Nature of the assay: wheat germ agglutinin binders on compound microarrays, profiling panel, artefact control for SMM control-protein annotation, biochemical, small-molecule microarray, 635/667 nm fluorescence (AID 1140).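 Also: score merges 667 nm feature emission with signal to noise over triplicate slides.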 The note with it: WGA-A647 binding, 635 nm fluorescence, higher = more signal.
In assay [20] the target is Luciferin 4-monooxygenase (Photinus pyralis) (UniProt P08659). Nature of the assay: firefly luciferase enzyme inhibitors, primary screen, biochemical, luminescence, purified enzyme, 2006 set (AID 1141).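 Also: cell-free assay with purified firefly luciferase at 100 ng per well in PBS; test concentration not given here.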 The note with it: SteadyGlo luminescence, 30 min, higher = more signal, called active from +8 up or from −8 down.

Calls of active or inactive are those of the source.

Sequence of Follistatin (Homo sapiens) (P19883 whole entry, looked up): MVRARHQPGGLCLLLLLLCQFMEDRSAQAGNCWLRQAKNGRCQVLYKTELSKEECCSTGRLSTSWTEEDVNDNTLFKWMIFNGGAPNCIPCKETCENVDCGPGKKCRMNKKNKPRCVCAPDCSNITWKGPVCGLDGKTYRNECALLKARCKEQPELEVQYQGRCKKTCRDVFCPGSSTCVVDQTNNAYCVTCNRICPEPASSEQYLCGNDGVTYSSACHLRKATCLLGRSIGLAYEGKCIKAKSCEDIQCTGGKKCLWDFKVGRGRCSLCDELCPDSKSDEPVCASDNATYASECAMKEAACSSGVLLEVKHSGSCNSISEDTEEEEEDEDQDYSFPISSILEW
Sequence of Albumin (Bos taurus) (P02769 whole entry, looked up): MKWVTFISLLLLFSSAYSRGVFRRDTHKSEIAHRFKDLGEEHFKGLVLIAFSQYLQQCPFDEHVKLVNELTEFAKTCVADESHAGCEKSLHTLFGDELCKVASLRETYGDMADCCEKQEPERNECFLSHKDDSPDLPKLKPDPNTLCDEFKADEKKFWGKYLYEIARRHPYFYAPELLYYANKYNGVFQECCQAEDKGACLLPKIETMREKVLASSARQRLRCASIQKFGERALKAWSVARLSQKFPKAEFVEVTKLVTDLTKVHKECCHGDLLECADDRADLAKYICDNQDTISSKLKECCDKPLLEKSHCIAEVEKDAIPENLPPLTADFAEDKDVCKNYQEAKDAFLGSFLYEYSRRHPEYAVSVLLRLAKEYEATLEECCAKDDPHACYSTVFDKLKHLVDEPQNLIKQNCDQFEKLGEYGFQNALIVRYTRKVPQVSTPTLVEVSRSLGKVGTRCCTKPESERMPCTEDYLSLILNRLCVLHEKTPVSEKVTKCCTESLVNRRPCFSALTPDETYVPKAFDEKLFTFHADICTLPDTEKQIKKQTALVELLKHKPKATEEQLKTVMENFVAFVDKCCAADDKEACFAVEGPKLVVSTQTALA
Sequence of Fibroblast growth factor 2 (Homo sapiens) (P09038 whole entry, looked up): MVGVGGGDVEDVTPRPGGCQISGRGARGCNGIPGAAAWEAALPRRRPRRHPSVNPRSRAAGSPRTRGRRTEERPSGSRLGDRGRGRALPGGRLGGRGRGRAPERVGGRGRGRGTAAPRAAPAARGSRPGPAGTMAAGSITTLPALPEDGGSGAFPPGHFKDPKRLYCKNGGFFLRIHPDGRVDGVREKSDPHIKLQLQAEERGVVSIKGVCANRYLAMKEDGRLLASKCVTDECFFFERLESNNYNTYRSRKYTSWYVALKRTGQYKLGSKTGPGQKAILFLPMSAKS
Sequence of Concanavalin-A (Canavalia ensiformis) (P02866 whole entry, looked up): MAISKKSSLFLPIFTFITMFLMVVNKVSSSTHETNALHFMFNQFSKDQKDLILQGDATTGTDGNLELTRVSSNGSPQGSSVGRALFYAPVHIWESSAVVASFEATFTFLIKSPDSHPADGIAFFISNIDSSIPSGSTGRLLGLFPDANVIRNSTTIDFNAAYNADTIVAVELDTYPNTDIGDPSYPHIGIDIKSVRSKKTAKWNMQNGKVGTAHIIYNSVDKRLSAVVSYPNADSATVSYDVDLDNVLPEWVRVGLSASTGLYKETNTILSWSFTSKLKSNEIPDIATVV
Sequence of Luciferin 4-monooxygenase (Photinus pyralis) (P08659 whole entry, looked up): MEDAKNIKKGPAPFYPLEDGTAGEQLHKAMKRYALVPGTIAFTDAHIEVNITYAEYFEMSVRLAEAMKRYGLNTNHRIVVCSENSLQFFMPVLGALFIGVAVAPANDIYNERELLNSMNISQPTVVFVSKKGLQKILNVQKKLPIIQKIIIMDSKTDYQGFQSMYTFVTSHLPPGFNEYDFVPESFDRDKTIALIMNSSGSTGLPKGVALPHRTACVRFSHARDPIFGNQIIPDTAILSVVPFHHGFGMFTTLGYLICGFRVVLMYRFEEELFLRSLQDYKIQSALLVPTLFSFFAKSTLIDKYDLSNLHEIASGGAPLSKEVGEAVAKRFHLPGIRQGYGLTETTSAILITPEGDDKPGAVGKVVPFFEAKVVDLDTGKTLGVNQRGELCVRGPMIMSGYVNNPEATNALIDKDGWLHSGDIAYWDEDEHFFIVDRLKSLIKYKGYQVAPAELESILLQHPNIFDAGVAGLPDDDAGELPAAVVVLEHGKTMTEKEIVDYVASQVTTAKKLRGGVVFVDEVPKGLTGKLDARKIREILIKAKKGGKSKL
Sequence of Focal adhesion kinase 1 (Homo sapiens) (Q05397 whole entry, looked up): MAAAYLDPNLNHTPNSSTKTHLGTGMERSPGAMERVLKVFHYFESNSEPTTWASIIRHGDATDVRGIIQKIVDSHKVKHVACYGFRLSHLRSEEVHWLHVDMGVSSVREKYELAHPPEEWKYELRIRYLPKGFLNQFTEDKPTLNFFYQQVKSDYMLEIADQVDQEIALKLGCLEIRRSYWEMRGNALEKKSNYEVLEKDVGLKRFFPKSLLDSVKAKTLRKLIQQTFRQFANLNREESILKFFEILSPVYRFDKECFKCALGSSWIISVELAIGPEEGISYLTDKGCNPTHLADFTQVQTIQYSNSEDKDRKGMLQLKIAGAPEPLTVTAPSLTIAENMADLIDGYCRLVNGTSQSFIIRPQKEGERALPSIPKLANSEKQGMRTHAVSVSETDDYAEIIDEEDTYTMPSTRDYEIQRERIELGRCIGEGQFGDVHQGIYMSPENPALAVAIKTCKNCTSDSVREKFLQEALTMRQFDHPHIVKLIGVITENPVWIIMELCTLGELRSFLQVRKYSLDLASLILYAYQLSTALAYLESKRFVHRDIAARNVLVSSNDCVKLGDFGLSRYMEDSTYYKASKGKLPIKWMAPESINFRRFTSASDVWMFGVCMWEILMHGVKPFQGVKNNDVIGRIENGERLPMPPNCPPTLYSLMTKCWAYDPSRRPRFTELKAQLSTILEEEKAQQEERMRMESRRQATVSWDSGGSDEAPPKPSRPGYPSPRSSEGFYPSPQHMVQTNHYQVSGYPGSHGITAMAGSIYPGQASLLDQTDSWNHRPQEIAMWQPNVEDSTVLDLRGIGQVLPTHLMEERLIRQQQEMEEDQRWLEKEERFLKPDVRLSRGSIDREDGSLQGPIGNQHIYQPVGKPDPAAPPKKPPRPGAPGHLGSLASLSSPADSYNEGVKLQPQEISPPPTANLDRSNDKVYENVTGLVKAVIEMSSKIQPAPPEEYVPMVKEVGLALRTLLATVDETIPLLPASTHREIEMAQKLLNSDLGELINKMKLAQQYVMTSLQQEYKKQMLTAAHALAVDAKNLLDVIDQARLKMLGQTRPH

On to `COCCOC(=O)N1C(=O)[C@@]2(c3ccccc31)[C@H](c1ccc(O)cc1)N1[C@H](c3ccccc3)[C@H](c3ccccc3)OC(=O)[C@H]1[C@@H]2C(=O)N1CCN(c2ncccn2)CC1`, for which the composite z-score in assay [1] is 0.397; in [3], -0.0014; in assay [4] it was 0.0456; in [5], 0.202; in assay [6], 1.83; in assay [7], 1.03. The composite z-score in [8] came out at 1.2; in [9], 0.375; in assay [10] it was 0.928; in [11] it was 0.682; in assay [12], 1.14; in assay [13], 0.666. Besides, the composite z-score amounted to 0.244 in [14]; 1.04 in assay [15]; 1.43 in assay [16]; 0.806 in assay [18]; 0.026 in assay [19]. In [2], the composite Z-score was 0.0692 (inactive). Moreover, the figures for the z-score in assay [17] and in assay [20] were -0.727 and 0.504 (inactive), respectively.

As to `COc1ccc(C#Cc2ccc3c(c2)[C@]2(C(=O)N3)[C@H](c3ccc(OCCO)cc3)N3[C@H](c4ccccc4)[C@H](c4ccccc4)OC(=O)[C@H]3[C@@H]2C(=O)NC[C@H](O)c2ccccc2)cc1`, the composite z-score in assay [1] was 0.615; in [3] it was 0.779; in [4], -0.0531; in assay [5] it was 0.496; in assay [6], 1.71; in assay [7], 0.117. The composite z-score in assay [8] is 1.3; in assay [9] it was 0.152; in assay [10] it was 1.02; in [11] it was 0.825; in assay [12] it was 1.23; in assay [13] it was 0.116. Besides, the composite z-score in [14] was determined as 0.928; in assay [15], 0.789; in assay [16], 1.05; in [18] it was 0.906; in assay [19], 0.887. Also, the composite Z-score in assay [2] was -0.128 (inactive). For the same compound, the z-score in assay [17] was -1.54; in assay [20] it was -0.0696 (inactive).

With `COc1ccc([Si](C)(C)[C@@H]2[C@@H](CCO)O[C@]3(C(=O)N(Cc4ccccc4)c4ccc(N5C(=O)c6cccc7cccc5c67)cc43)[C@H]2C)cc1`, the composite z-score in assay [1] was 0.511; in assay [3], -0.146; in assay [4] it was -0.155; in [5], -0.0746; in assay [6], 1.25; in [7], -0.3. Also, the composite z-score in assay [8] was -0.239; in assay [9] it was -0.215; in assay [10] it was 1.01; in assay [11], -0.435; in assay [12], -0.0814; in [13], 0.15. The composite z-score in assay [14] was -0.304; in assay [15] it was -0.384; in assay [16] it was -0.176; in assay [18], -0.52; in assay [19], 0.342. Further, the composite Z-score in assay [2] is 0.708 (inactive). The figures for the z-score in [17] and in [20] were -0.0894 and -1.04 (inactive), respectively.

`COc1cccc(C)c1NC(=O)O[C@H]1[C@H](OC(=O)Nc2ccccc2-c2ccccc2)[C@H](OC(=O)Nc2ccccc2-c2ccccc2)[C@@H](OC)O[C@@H]1CO`: the composite z-score was 0.816 in [1]; 0.233 in assay [3]; 0.0149 in [4]; 0.434 in assay [5]; 0.947 in assay [6]; 0.429 in [7]. Further, the composite z-score in [8] was found to be 1.29; in assay [9], 0.494; in assay [10], 1.15; in [11], 0.528; in assay [12], 1.22; in [13], 0.588. Also, the composite z-score in assay [14] came to 0.974; in assay [15], 1.35; in assay [16] it was 0.79; in assay [18], 0.906; in assay [19], 0.79. In assay [2], the composite Z-score was 0.497 (inactive). For the same compound, the z-score in assay [17] is -0.41; in assay [20] it was -0.33 (inactive).

For `CC[C@@H]1C=C(C(=O)O)[C@H](c2ccc(C#N)cc2)N1S(=O)(=O)c1ccc(C)cc1`, the composite z-score is 0.173 in assay [1]; -0.0077 in assay [3]; -0.046 in assay [4]; 0.838 in [5]; 3.03 in [6]; 1.44 in assay [7]. In addition, the composite z-score in assay [8] was 1.09; in [9] it was -1.52; in [10], 0.91; in assay [11], 3.35; in assay [12], 0.845; in assay [13], 0.941. The composite z-score in [14] is -0.0509; in [15] it was -0.594; in assay [16], -0.105; in assay [18], -0.833; in assay [19], 1.09. Moreover, in assay [2], the composite Z-score is 0.474 (inactive). The z-score in assay [17] was -0.0902; in [20], 0.522 (inactive).
